The values that follow are results of earlier work, collected in PubChem BioAssay AID977608.

Each structure is given as a SMILES string. Hit rate of the full screen: of about 4,300 compounds, about 4,300 (100%) were called active. No cut-off is given here; in the data, nearly all actives have IC50 up to about 1400 µM. The set was probably picked from earlier hits. The list shows a part of the results. Where a SMILES comes first, the peptide text is derived from it. Square brackets hold non-standard residues; d marks the D form. Peptide text beside a SMILES is read from it. [ ]: non-standard residue; d: D form. Orn(CH(NH2)2) = NC(N)NCCC[C@H](N)C(=O)O

This series in a line: literature IC50 values for PDB complexes, PDB-derived complexes (AID 977608). The settings on record: PDB protein-ligand complexes.

On to `Cn1c(=O)c(C(=O)NCC(=O)O)c(O)c2ccccc21`, for which the IC50 (usually the concentration that inhibits the measured activity by half) (protein: EGL NINE HOMOLOG 1, PDB entry 4bqw) is 0.033 µM (active).
As for `CO[C@H]1CN(c2nc(-c3ncnn3C)c(C(=O)O)s2)CC[C@H]1NC(=O)c1[nH]c(C)c(Cl)c1Br`, the IC50 (protein: DNA GYRASE SUBUNIT B, PDB entry 4bae) was 0.003 µM (active).
With `Nc1ccc(CC(=O)OCCc2ccccc2)c(C=O)c1`, the IC50 (protein: RHOMBOID PROTEASE GLPG, PDB entry 3zeb) is 0.74 µM (active).
On to `Cc1ccc(S(=O)(=O)Nc2cc(Oc3ccccc3)ccc2C(=O)O)cc1`, for which the IC50 (protein: Genome polyprotein, PDB entry 4j0a) is 0.16 µM (active).
As for `Cc1ccc(S(=O)(=O)Nc2ccc(Oc3ccccc3)cc2C(=O)O)cc1`, the IC50 (protein: Genome polyprotein, PDB entry 4j08) is 0.22 µM (active).
Turning to `N=C[C@@H]1CCCN1C(=O)CNC12C[C@@H]3C[C@@H](CC(O)(C3)C1)C2`, where the note is “protein: Dipeptidyl peptidase 4, PDB entry 3w2t”, the IC50 is 0.0292 µM (active).
As to `O=C(O)c1sc(-c2ccccc2)cc1N1C(=O)CC[C@@H]1C1CCCCC1`, under “protein: NS5B, PDB entry 4tn2”, the IC50 is 0.12 µM (active).
For the compound `Cc1[nH]ncc1-c1ccc(F)cc1`, the IC50 (protein: Adenylate cyclase type 10 hsolAC, PDB entry 4oz2) was 1000 µM (active).
For the compound `Cc1[nH]ncc1-c1ccccc1Cl`, the IC50 (protein: Adenylate cyclase type 10 hsolAC, PDB entry 4oyo) was 300 µM (active).
As for `O=c1c2ccccc2oc2c(Cc3ccc(O)cc3)[nH]c(-c3cccs3)c12`, the IC50 (protein: cGMP-specific 3',5'-cyclic Phosphodiesterase-5 (PDE5), PDB entry 4md6) is 0.017 µM (active).
Take `CC(=N)C[C@@H](c1ccccc1)[C@]12Nc3cc(C)c(C)cc3N(C[C@H](O)[C@H](O)[C@H](O)CO[P+](O)(O)O[P+](O)(O)OC[C@H]3O[C@@H](n4cnc5c(N)ncnc54)[C@H](O)[C@@H]3O)[C@@H]1NC(=O)NC2=O`: the IC50 (protein: LYSINE-SPECIFIC HISTONE DEMETHYLASE 1A, PDB entry 4uva) is 1.78 µM (active).
`Cc1cc2c(cc1C)N([C@@](N)(CCc1ccccc1)c1ccccc1)C1C(=O)NC(=O)N=C1N2C[C@H](O)[C@H](O)[C@H](O)CO[P+](O)(O)O[P+](O)(O)OC[C@H]1O[C@@H](n2cnc3c(N)ncnc32)[C@H](O)[C@@H]1O` (stereo not given in full): the half-maximal inhibitory concentration (IC50) (protein: LYSINE-SPECIFIC HISTONE DEMETHYLASE 1A, PDB entry 4uvc) was 0.131 µM (active).
On to `CCC(=N)C[C@@H](c1ccccc1)[C@]12Nc3cc(C)c(C)cc3N(C[C@H](O)[C@H](O)[C@H](O)CO[P+](O)(O)O[P+](O)(O)OC[C@H]3O[C@@H](n4cnc5c(N)ncnc54)[C@H](O)[C@@H]3O)[C@@H]1NC(=O)NC2=O`, for which, under “protein: LYSINE-SPECIFIC HISTONE DEMETHYLASE 1A, PDB entry 4uv9”, the IC50 is 0.975 µM (active).
On to `Cc1cc2c(cc1C)N1[C@@](C)(N)CC(c3ccccc3)[C@]13C(=O)NC(=O)N[C@H]3N2C[C@H](O)[C@H](O)[C@H](O)CO[P+](O)(O)O[P+](O)(O)OC[C@H]1O[C@@H](n2cnc3c(N)ncnc32)[C@H](O)[C@@H]1O` (stereo not given in full), for which the IC50 (protein: LYSINE-SPECIFIC HISTONE DEMETHYLASE 1A, PDB entry 4uvb) was 3.26 µM (active).
Turning to `Cc1cc2c(cc1C)N(C[C@H](O)[C@H](O)[C@H](O)CO[P+](O)(O)O[P+](O)(O)OC[C@H]1O[C@@H](n3cnc4c(N)ncnc43)[C@H](O)[C@@H]1O)[C@@H]1NC(=O)NC(=O)[C@@]1([C@@H](CC(=N)Cc1ccccc1)c1ccccc1)N2`, the IC50 (protein: LYSINE-SPECIFIC HISTONE DEMETHYLASE 1A, PDB entry 4uv8) is 0.335 µM (active).
Consider `O=C(O)c1nc(-c2ccc3cccc(N=Nc4nc5ccccc5s4)c3c2)sc1CCCCc1ccccc1`, for which the half-maximal inhibitory concentration (IC50) (protein: BCL-2-LIKE PROTEIN 1, PDB entry 3zlo) is 0.0015 µM (active).
Consider `CC[C@H](C)[C@H](NC(=O)[C@H](C)NC(=O)[C@H](CC(N)=O)NC(=O)[C@@H]1CCCN1C(=O)[C@@H](N)CC(C)C)C(=O)NCC(=O)N[C@@H](CCCNC(N)N)C(=O)O` (H-LPNAIG[Orn(CH(NH2)2)]-OH), for which the IC50 (protein: Low-density lipoprotein receptor-related protein 6, PDB entry 3sov) is 61 µM (active).
On to `NCCCC[C@H](N)C(=O)N[C@@H](CCCNC(N)N)C(=O)N1CCC[C@H]1C(=O)N1CCC[C@H]1C(=O)N1CCC[C@H]1C(=O)N1CCC[C@H]1C(=O)N1CCC[C@H]1C(=O)N1CCC[C@H]1C(=O)NCC(=O)O` (H-K[Orn(CH(NH2)2)]PPPPPPG-OH), for which the IC50 (protein: cortactin isoform a, PDB entry 2d1x) was 7.9 µM (active).
For `CC[C@H](C)[C@H](NC(=O)[C@@H](NC(=O)[C@@H](NC(=O)[C@H](CCCNC(N)N)NC(=O)[C@H](CCCCN)NC(=O)[C@H](CO)NC(=O)[C@H](CCCNC(N)N)NC(=O)CNC(=O)[C@@H](NC(=O)[C@H](CCC(N)=O)NC(=O)CNC(=O)[C@H](CC(C)C)NC(=O)[C@H](CCCCN)NC(=O)[C@@H]1CCCN1C(=O)[C@@H]1CCCN1C(=O)[C@H](CCCNC(N)N)NC(=O)[C@@H](N)CCCCN)[C@@H](C)CC)C(C)C)C(C)C)C(=O)O` (H-K[Orn(CH(NH2)2)]PPKLGQIG[Orn(CH(NH2)2)]SK[Orn(CH(NH2)2)]VVI-OH), the IC50 (protein: Calcium/calmodulin dependent protein kinase II, PDB entry 3kl8) was 0.12 µM (active).
For `C#CC[C@H](NC(=O)[C@@H](NC(=O)[C@H](CC(C)C)NC(=O)[C@@H](NC(=O)CNC(=O)[C@@H](NC(=O)CNC(=O)[C@H](C)NC(=O)[C@@H](CCC)NC(=O)[C@](C)(N)c1ccccc1)[C@@H](C)CC)[C@@H](C)CC)[C@@H](C)O)C(=O)O`, for the setting “protein: HLA class I histocompatibility antigen, A-2 alpha chain HLA-A 0201, PDB entry 4wj5”, the IC50 was 0.51 µM (active).
As for `CC[C@H](C)[C@H](NC(=O)[C@H](CO[P+](O)(O)O)NC(=O)[C@H](C)NC(=O)[C@H](CCC(N)=O)NC(=O)[C@@H](N)CCCNC(N)N)C(=O)N[C@@H](CCC(=O)O)C(=O)N[C@@H](CC(C)C)C(=O)N1CCC[C@H]1C(=O)N[C@@H](CO)C(=O)N[C@@H](CCSC)C(=O)O`, the IC50 (protein: HLA class I histocompatibility antigen, PDB entry 3bh8) is 0.0112 µM (active).
Regarding `CC[C@H](C)[C@H](NC(=O)[C@H](CCCNC(N)N)NC(=O)CNC(=O)[C@@H](NC(=O)[C@@H](NC(=O)[C@@H](NC(=O)[C@@H](NC(=O)[C@H](CO)NC(=O)CNC(=O)CN)C(C)C)C(C)C)[C@@H](C)CC)C(C)C)C(=O)N[C@H](C(=O)N[C@@H](CC(C)C)C(=O)N[C@@H](CO)C(=O)O)[C@@H](C)CC` (HELM PEPTIDE1{G.G.S.V.V.I.V.G.[NC(N)NCCC[C@H](N[*:1])C(=O)[*:2]].I.I.L.S}$$$$V2.0), the IC50 reads like this: (protein: Genome polyprotein (D1194V mutation), PDB entry 4i32) 0.058 µM (active); (protein: Genome polyprotein (R1181K mutation), PDB entry 4i33) 0.0047 µM (active); (protein: Genome polyprotein, PDB entry 4i31) 0.00048 µM (active).
`CCCNc1nc(N)c(C(=O)c2ccc(Cl)s2)s1`: for the setting “protein: Cyclin-dependent kinase 2, PDB entry 3s00”, the IC50 is 12 µM (active).
`CNc1cc(-c2cccc(Cl)c2Cl)nc(N)n1`: under “protein: 7,8-dihydro-8-oxoguanine triphosphatase, human MTH1 protein, PDB entry 4n1t”, the IC50 is 0.0008 µM (active).
For the compound `Nc1nc(NC2C=C2)cc(-c2cccc(Cl)c2Cl)n1`, the IC50 (protein: 7,8-dihydro-8-oxoguanine triphosphatase, human MTH1 protein, PDB entry 4n1u) is 0.005 µM (active).
`O=C(NO)c1ncc(-c2ccccc2Cl)o1`: the IC50 (protein: METHIONINE AMINOPEPTIDASE, PDB entry 4a6w) is 1.9 µM (active).
As to `Cc1ccc(OC[C@@H](O)CNC2Cc3ccccc3C2)cc1C`, the IC50 (protein: Endochitinase CTS1, PDB entry 4txe) is 2.4 µM (active).
Consider `C1=CC1c1[nH]nc2nccc(-c3ccco3)c12`, for which the IC50 (protein: CHECKPOINT KINASE 2, PDB entry 4bdj) was 7.2 µM (active).
As for `O=C(NCc1ccc(S(=O)(=O)C2CCN(C3CCOCC3)CC2)cc1)n1cc2ccncc2c1`, under “protein: Nicotinamide phosphoribosyltransferase, PDB entry 4kfp”, the IC50 is 0.01 µM (active).
Regarding `C[C@H](C(=O)O)c1ccc2c(c1)[nH]c1ccc(Cl)cc12`, the half-inhibitory concentration (IC50) (protein: Fatty-acid amide hydrolase 1, PDB entry 4do3) is 79 µM (active).
Consider `Nc1nc(Nc2ccc(S(N)(=O)=O)cc2)sc1C(=O)Nc1c(F)cccc1F`, for which the IC50 (protein: Cyclin-dependent kinase 2, PDB entry 3r9h) was 100 µM (active).
`Nc1nc(Nc2ccc(S(N)(=O)=O)cc2)sc1C(=O)Nc1cccc(F)c1`: the half-maximal inhibitory concentration (IC50) (protein: Cyclin-dependent kinase 2, PDB entry 3r9d) is 71 µM (active).
For `Nc1nc(Nc2ccc(S(N)(=O)=O)cc2)sc1C(=O)Nc1cc(F)cc(F)c1`, the 50% inhibitory concentration (IC50) (protein: Cyclin-dependent kinase 2, PDB entry 3r9o) was 100 µM (active).
